Only some compounds are listed: those with a hit (about 7.1% of all), similar ones and a draw of the others.
ELG1 genotoxic = genotoxicity induction in ELG1-luciferase HEK293T cells. HEK293T ELG1-luciferase reporter, luminescence, 16 h. Potency, µM (titrated, usually from 46 µM), most hits filed as activators. 330,000 compounds, 1.3% hits; note: nearly all actives have a fitted effect of over 60% in size
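HEK293T cells expressing luciferase-tagged ELG1 were exposed to compound or DMSO vehicle for 16 hr at 37 °C and 5% CO2. Luciferase activity was then measured with ONE-Glo after 30 min at room temperature.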
A-T KAP1 phos = candidate therapy for ataxia-telangiectasia; F2112 A-T fibroblasts, KAP-1 phosphorylation AlphaLISA; neocarzinostatin DNA damage 30 min before lysis; Potency, µM (series often up to 57.5 µM), most hits filed as activators; 320,000 compounds, 0.19% hits; AID 485349; note: nearly all actives have a fitted effect of over 45% in size
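ATM-like activity read as KAP-1 phosphorylation via AlphaLISA donor/acceptor antibody pairs after lysis and 6 hr at 25C. Cells were ATM-null patient fibroblasts (F2112, hTERT), dosed 60 min, then exposed to the DSB inducer NCS for 30 min.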
p53 reactivator = re-activators of mutant p53 | H1299 p53-A138V BP100-luciferase reporter, luminescence, 24 h | Potency, µM (highest dose often 92.2 µM), actives largely listed as activators | 320,000 compounds, 0.063% hits | AID 504706; note: nearly all actives have a fitted effect of over 45% in size
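H1299 (p53-null), stable ts p53-A138V + BP100-Luc; 1000 cells/well, Opti-MEM/10% FBS; cpd 4 pt, 1:5; 24 h, 37 deg C, 5% CO2; detection reagent 10 min RT; luminescence.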
SW480 rereplic = DNA re-replication induction in SW480 cells; SW480 DNA re-replication, Hoechst DNA content imaging, 48 h; Potency, µM (top dose mostly 46.1 µM), most hits filed as activators; 340,000 compounds, 1.8% hits; AID 624297; note: nearly all actives have a fitted effect of over 55% in size
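Quantitative HTS format with DMSO vehicle controls; 48 hr drug incubation at 37 C, then 40 min Hoechst staining and scanning imager measurement at 405 nm excitation.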
ELG1 DNA repair = ELG1-dependent DNA repair inhibition; 330,000 compounds, 2.3% hits; Potency, µM (doses to about 46.1 µM), hits mostly inhibitors; HEK293T ELG1-luciferase reporter, luminescence, 16 h; DNA damage induced by 5-fluorouridine; note: nearly all actives have a fitted effect of over 55% in size
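HEK293T cells expressing luciferase-tagged ELG1 (2,000/well) received 5-Fluorouridine plus compound or DMSO for 16 hr at 37 °C. Luciferase was read by ONE-Glo luminescence after 30 min at room temperature.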
MCF10A rerep = induces DNA re-replication in MCF 10a normal breast cells; AID 624296; Potency, µM (top dose mostly 46.1 µM), most hits filed as activators; 350,000 compounds, 2.9% hits; MCF 10A DNA re-replication, Hoechst nuclear intensity, 48 h; note: nearly all actives have a fitted effect of over 50% in size
A number is an active result. Calls come from the whole dose curve; as a rule, active = well fitted curve in the direction sought with a large enough effect; inconclusive = small, poorly fitted or top-dose-only effect, or another doubt; inactive = no such curve, though single readings can be large; an effect the other way counts as inactive or inconclusive.

What do the screens show for `Cc1ccccc1-c1nnc(-c2ccccc2)o1`?
ELG1 genotoxic: 9.2µM; A-T KAP1 phos: inactive; p53 reactivator: inconclusive; SW480 rereplic: inactive; ELG1 DNA repair: inconclusive; MCF10A rerep: inactive

Results for O=c1ccc(=O)n(CCc2ccccn2)[nH]1 ?
SW480 rereplic: inactive; MCF10A rerep: inactive

Results for COc1ccc(-c2csc(Nc3ccccn3)n2)cc1OC ?
ELG1 genotoxic: 2.31µM; A-T KAP1 phos: inactive; p53 reactivator: inactive; SW480 rereplic: inconclusive; ELG1 DNA repair: inconclusive; MCF10A rerep: inconclusive

What do the screens show for `COC(=O)c1ccc(N=NN2CCCCC2)cc1`?
ELG1 genotoxic: 8.2µM; A-T KAP1 phos: inactive; p53 reactivator: inactive; SW480 rereplic: inactive; ELG1 DNA repair: inconclusive; MCF10A rerep: inactive

What do the screens show for `O=C(NCC1CCCO1)c1cc(S(=O)(=O)N2CCCCC2)ccc1Cl` (stereo not given)?
ELG1 genotoxic: inactive; A-T KAP1 phos: inactive; p53 reactivator: inactive; SW480 rereplic: inactive; ELG1 DNA repair: inactive; MCF10A rerep: inactive

Results for COc1ccccc1P(=O)(Cc1ccccc1[N+](=O)[O-])c1ccccc1 (stereo not given) ?
ELG1 genotoxic: inactive; A-T KAP1 phos: inactive; p53 reactivator: inactive; SW480 rereplic: inactive; ELG1 DNA repair: inconclusive; MCF10A rerep: inactive

Results for O=C(Cn1cnc2ccccc21)Nc1ccc2c(c1)OCCCO2 ?
ELG1 genotoxic: inactive; A-T KAP1 phos: inactive; p53 reactivator: inconclusive; SW480 rereplic: inconclusive; ELG1 DNA repair: inconclusive; MCF10A rerep: inactive

How did CN1CCN(c2ccc(NC(=O)N3CCc4ccccc43)cc2)CC1 do in these assays?
ELG1 genotoxic: 0.461µM; A-T KAP1 phos: inactive; p53 reactivator: inconclusive; SW480 rereplic: inactive; ELG1 DNA repair: inconclusive; MCF10A rerep: inactive

What do the screens show for `CCC(C)NC(=O)C1(N2C(=O)c3ccccc3C2=O)CCCC1` (stereo not given)?
SW480 rereplic: inactive; MCF10A rerep: inactive

How did CCOC(=O)[C@H]1[C@H]2COc3ccc(Cl)cc3[C@@H]2N2C(=O)CNC(=O)[C@@]12C do in these assays?
ELG1 genotoxic: inactive; A-T KAP1 phos: inactive; p53 reactivator: inactive; SW480 rereplic: inactive; ELG1 DNA repair: inactive; MCF10A rerep: inconclusive

What do the screens show for `CCc1c(C)nc2cc(-c3ccc(OC)c(OC)c3)nn2c1N1CCCC1`?
ELG1 genotoxic: inactive; A-T KAP1 phos: inactive; p53 reactivator: inactive; SW480 rereplic: inactive; ELG1 DNA repair: 13µM; MCF10A rerep: inactive

How did COc1cc(OC)cc(-c2c(-c3cccs3)c3cc(-c4cnc(OC)nc4)ccc3n2C)c1 do in these assays?
ELG1 genotoxic: inactive; A-T KAP1 phos: inactive; p53 reactivator: inactive; SW480 rereplic: inactive; ELG1 DNA repair: inconclusive; MCF10A rerep: inactive

Results for Cc1ccc2nc(-c3sc4nc(C)ccc4c3N)[nH]c2c1 ?
ELG1 genotoxic: inconclusive; A-T KAP1 phos: inactive; p53 reactivator: inconclusive; SW480 rereplic: inconclusive; ELG1 DNA repair: inconclusive; MCF10A rerep: 16.4µM

Results for Cc1ccnc(NC(=O)CNC(=O)Cc2cccc3ccccc23)c1 ?
ELG1 genotoxic: 14.6µM; A-T KAP1 phos: inactive; p53 reactivator: inactive; SW480 rereplic: inactive; ELG1 DNA repair: inconclusive; MCF10A rerep: inactive

Results for Cc1cccc(OCC(=O)NCc2ccc(F)cc2)c1 ?
ELG1 genotoxic: inactive; A-T KAP1 phos: inactive; p53 reactivator: inactive; SW480 rereplic: inconclusive; ELG1 DNA repair: inactive; MCF10A rerep: inactive

How did Cc1cccc2c(C(=O)N3CCN(C(=O)c4ccco4)CC3)cc(-c3cccc(Br)c3)nc12 do in these assays?
ELG1 genotoxic: inactive; A-T KAP1 phos: inactive; p53 reactivator: inconclusive; SW480 rereplic: inconclusive; ELG1 DNA repair: inconclusive; MCF10A rerep: 18µM

How did CCc1nc(C)cc2c1sc1ccccc12 do in these assays?
ELG1 genotoxic: inactive; A-T KAP1 phos: 20µM; p53 reactivator: inactive; SW480 rereplic: inconclusive; ELG1 DNA repair: inconclusive; MCF10A rerep: inconclusive

What do the screens show for `COc1cc(C(=O)NNC(=O)COc2ccccc2Cl)ccc1OCC(=O)N1CCOCC1`?
ELG1 genotoxic: inactive; A-T KAP1 phos: inactive; p53 reactivator: inactive; SW480 rereplic: inactive; ELG1 DNA repair: inactive; MCF10A rerep: inactive

Results for COc1ccc(CCNCC(O)COc2c(C)cccc2C)cc1OC (stereo not given) ?
ELG1 genotoxic: inactive; A-T KAP1 phos: inactive; p53 reactivator: inactive; SW480 rereplic: inactive; ELG1 DNA repair: inactive; MCF10A rerep: inactive

What do the screens show for `COCCCN1C(=O)C2C(C(=O)Nc3cccc(Cl)c3)C3C=CC2(O3)C1C(=O)NC1CCCCC1` (stereo not given)?
ELG1 genotoxic: inactive; A-T KAP1 phos: inactive; p53 reactivator: inactive; SW480 rereplic: inactive; ELG1 DNA repair: inactive; MCF10A rerep: inactive

What do the screens show for `CC(C)n1cc(NC(=O)c2cc(-c3ccccc3)on2)cn1`?
ELG1 genotoxic: 18µM; p53 reactivator: inconclusive; SW480 rereplic: 5.2µM; ELG1 DNA repair: inconclusive; MCF10A rerep: 3.7µM

Results for O=C(Nc1ccc(-c2cscn2)cc1)C1CCCN(Cc2ccccc2)C1 (stereo not given) ?
ELG1 genotoxic: inactive; A-T KAP1 phos: inactive; p53 reactivator: inactive; SW480 rereplic: 29µM; ELG1 DNA repair: inactive; MCF10A rerep: inconclusive

Results for Cc1cc2nnc(SCC(=O)Nc3cc(S(=O)(=O)N4CCOCC4)ccc3Cl)n2c2ccccc12 ?
ELG1 genotoxic: inactive; A-T KAP1 phos: inactive; p53 reactivator: inactive; SW480 rereplic: inactive; ELG1 DNA repair: 18µM; MCF10A rerep: inactive

What do the screens show for `COc1ccc(-c2csc3ncnc(N4CCN(c5ccccc5OC)CC4)c23)cc1`?
ELG1 genotoxic: inactive; A-T KAP1 phos: inactive; p53 reactivator: inactive; SW480 rereplic: inactive; ELG1 DNA repair: 13µM; MCF10A rerep: inconclusive

Results for Cc1ccc(/C=C/c2nc3ccccc3s2)s1 ?
ELG1 genotoxic: 0.517µM; A-T KAP1 phos: inactive; p53 reactivator: inactive; SW480 rereplic: inactive; ELG1 DNA repair: inconclusive; MCF10A rerep: inconclusive

What do the screens show for `Cc1ccc(-c2nc(CSCC(=O)N3CCN(c4ccccn4)CC3)c(C)o2)cc1`?
ELG1 genotoxic: inactive; A-T KAP1 phos: inactive; p53 reactivator: inactive; SW480 rereplic: inactive; ELG1 DNA repair: 10µM; MCF10A rerep: inactive

Results for CCOC(=O)C1=C(O)/C(=C/c2ccc(OCC(=O)O)c(OCC)c2)SC1=Nc1ccccc1 ?
ELG1 genotoxic: inactive; A-T KAP1 phos: inactive; p53 reactivator: inactive; SW480 rereplic: inactive; ELG1 DNA repair: inactive; MCF10A rerep: inactive

How did COc1ccccc1NC(=O)CSc1nc(=O)n(CCN2CCOCC2)c2c1CCC2 do in these assays?
ELG1 genotoxic: inactive; A-T KAP1 phos: inactive; p53 reactivator: inactive; SW480 rereplic: inactive; ELG1 DNA repair: inactive; MCF10A rerep: inactive
